Experimental data reported in PubChem BioAssay AID588342 (National Center for Advancing Translational Sciences (NCATS), 2011).
In all, about 360,000 compounds went through this assay and about 25,000 (6.9%) were called active. Not shown: some 9% with an inconclusive outcome. The sample as a whole holds a higher share of actives than the screen did. A number with no mark means an inactive call. Calls follow the shape of the dose curve; as a rule, active = well fitted inhibition curve with a large enough effect; inconclusive = small, poorly fitted or top-dose-only effect; inactive = flat fitted curve, though single readings scatter.

biological target: Luciferin 4-monooxygenase (Photinus pyralis) (UniProt P08659); test: qHTS profiling assay for firefly luciferase inhibitor/activator using purifed enzyme and Km concentrations of substrates (counterscreen for miR-21 project); conditions: purified FLuc, luminescence inhibition; series mostly up to 57.5 µM; activity change, negative = inhibition: at the top concentration; also: nearly all actives have a fitted effect of over 55% in size;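 as to activity change, negative = inhibition: plate controls were vehicle for no effect and reference inhibitor for full effect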
Sequence (P08659 whole entry, looked up): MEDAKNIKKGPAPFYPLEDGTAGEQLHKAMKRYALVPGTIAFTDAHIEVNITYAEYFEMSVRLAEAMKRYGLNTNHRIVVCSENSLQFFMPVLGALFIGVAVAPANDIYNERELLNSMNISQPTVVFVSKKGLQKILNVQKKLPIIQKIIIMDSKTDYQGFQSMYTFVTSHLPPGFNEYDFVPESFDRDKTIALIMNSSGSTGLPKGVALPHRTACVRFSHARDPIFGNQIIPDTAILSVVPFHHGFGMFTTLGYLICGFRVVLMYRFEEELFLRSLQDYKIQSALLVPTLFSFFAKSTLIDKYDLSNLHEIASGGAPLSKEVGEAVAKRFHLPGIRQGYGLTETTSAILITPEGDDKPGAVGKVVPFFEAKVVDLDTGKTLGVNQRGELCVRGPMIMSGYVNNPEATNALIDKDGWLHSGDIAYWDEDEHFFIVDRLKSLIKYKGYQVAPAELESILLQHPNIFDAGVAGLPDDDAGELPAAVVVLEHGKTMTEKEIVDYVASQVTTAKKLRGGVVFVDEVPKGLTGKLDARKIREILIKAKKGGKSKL
Description: MLPCN Grant: 1 R21 NS059478-01 (miR-21 grant) Assay Provider: NCGC NCGC Assay Overview: Firefly (Photinus pyralis) luciferase is one of the most commonly used transcriptional reporters for a number of reasons. It is considered one of the more dynamically responsive reporters -that is, responsive to changes in reporter transcription - as it requires no post-translational modifications and is enzymatically active directly after protein synthesis (Wood, 1998). Additionally, the half-life of the luciferase protein is short relative to other reporter-gene products (Wood, 1995). Whereas reporters with long half-lives potentially allow for increased signal due to accumulation of reporter-gene product, once accumulated in the cell, dynamic changes in reporter-gene expression may be difficult to detect(Fan and Wood, 2007; Almond et al., 2004). It has been shown that wild-type P. pyralis luciferase has a half-life of approximately […] hours in mammalian cells (Thompson et al., 1991). Firefly luciferase reporter-gene assays are also generally considered one of the most sensitive assay types (Wood, 1995; Wood, 1998). Although light produced in a bioluminescence reaction is of lower intensity than that produced during fluorescence emission, this is offset by little to no background light inherent to luminescent assays. Thus the luciferase reporter can be expressed at much lower levels than fluorescent proteins while still providing robust signal. # However, it was initially observed, in 1991, by Thompson et al., that compounds that resemble the substrates of firefly luciferase (FLuc) can act as competitive inhibitors of the enzyme, and that these compounds, upon interaction with luciferase in the cell, can actually stabilize the protein and increase its half-life. Accumulated intracellular FLuc protein can be measured as an increase in luminescence signal, upon addition of detection reagents (which contain high concentrations of FLuc substrates) commonly used in high-throughput screening. In cell-based reporter gene assays that use FLuc as the reporter gene to quantitate the potential influence of a given compound against the target biology, this apparent increase in luminescence can mistakenly be interpreted as identification of a compound that is active against the target of interest. This is the case for the miR-21 FLuc reporter gene assay used to identify inhibitors of the miR-21 pathway (PubChem AID 2289) - compounds of interest will inhibit miR-21 biogenesis/expression or activity, and are identified by causing an increase in luminescence, due to increased FLuc translation. However, FLuc inhibitory compounds that stabilize the FLuc protein will give an identical read-out, making it difficult to distinguish compounds that are active against the target from those active against FLuc. Previous profiling work to determine the prevalence of compounds that affect FLuc enzymatic activity (PubChem AID 411) identified that ~3% of the MLSMR library (then at ~72K) inhibited FLuc. […] Since the MLSMR had grown to ~350K compounds, and since it was expected that a significant percentage of compounds found active in the miR-21 FLuc assay would be FLuc inhibitors, the library was screened for activity against FLuc using a biochemical assay of purified FLuc and KM concentrations of FLuc substrates (D-luciferin and ATP).
NCGC Assay Protocol Summary: Reagents: 50mM Tris acetate, pH 7.5; 10mM Mg acetate; 10uM D-luciferin (Sigma #L9504); 10uM ATP; 0.01% Tween-20; 0.05% BSA; 10nM P. pyralis luciferase (Sigma #L9506) Control compounds used were two known firefly luciferase inhibitors (compounds (2) and (5) in Auld et al., 2010), and DMSO. […]

In order of falling “activity change, negative = inhibition” value:
1. CCOC(=O)c1oc2ccccc2c1NC(=O)c1cccs1  13.2%
2. COc1ccc(CCNC(=O)Cn2c(=O)cc(C(F)(F)F)c3c(C)nn(C)c32)c(OC)c1  7.08%
3. NC(=O)c1ccsc1NC(=O)COC(=O)COc1ccc(C=O)cc1  6.4%
4. CCC1SC(CC)C(=O)N(CC(=O)NC2CCCCC2)C1=O (centres undefined)  5.3%
5. COC(=O)[C@H](CC(C)C)NC(=O)N1CCCCC1C (some centres undefined)  4.28%
6. Cc1cc(NC(=O)c2ccc(-c3ccc(Cl)cc3)o2)cc(-c2nc3ncccc3o2)c1O  3.37%
7. Cc1ccc(F)cc1NC(=O)CSCc1c(C)noc1C  3.3%
8. O=C(Nc1n[nH]c(C(F)(F)F)n1)c1cccs1  2.94%
9. CCOc1ccc(S(=O)(=O)NCCC(=O)NCC2CCCO2)cc1 (centres undefined)  2.24%
10. COc1ccc(N2CCN(S(=O)(=O)c3ccc4c(c3)N(C(C)=O)CCO4)CC2)cc1  1.92%
11. CCC1CCCCN1Cc1c(O)ccc2c(=O)c(Oc3ccccc3Cl)c(C(F)(F)F)oc12 (centres undefined)  1.49%
12. Cc1nc2ccccn2c(=O)c1NC(=O)c1cccs1  -0.785%
13. CCc1nc2ccc(C(=O)N3CCN(c4cc(Cl)ccc4C)CC3)cc2nc1CC  -1.21%
14. CCCCn1nc(C(=O)OCC(=O)Nc2sccc2C(N)=O)c2ccccc2c1=O  -1.34%
15. CC(CC(=O)Nc1ccccc1)n1ccnc1 (centres undefined)  -1.48%
16. Cc1cccc(NC(=O)C2CCCN2S(=O)(=O)c2cccc3nsnc23)c1C (centres undefined)  -1.86%
17. O=C(Nc1cccnc1Oc1ncnc2cc(Cl)ccc12)c1ccc(F)cc1  -2.02%
18. CC1CCCCN1Cc1c(O)ccc2c(=O)c(-c3cccc(Cl)c3)c(C(F)(F)F)oc12 (centres undefined)  -3.84%
19. Cc1nn(C)c2c1c(C(F)(F)F)cc(=O)n2C(C)C(=O)NCc1ccc(Cl)cc1 (centres undefined)  -6.42%
20. Cc1cc(C)cc(NC(=O)Cc2csc(C)n2)c1  -10.2%
21. CCc1ccccc1NC(=O)N1CCC2(CC1)Oc1ccccc1C(=O)N2Cc1ccccc1F  -10.7%
22. CCc1c(C)sc(NC(=O)c2ccc(Br)o2)c1C(=O)OC  -14.9%
23. COc1cccc(NC(=O)CN2CCN(c3nc(-c4cccc(OC)c4)cs3)CC2)c1  -18.5%

With `O=C(Nc1cccc2ncccc12)c1ccc(-c2ccc(Cl)cc2Cl)o1` the Potency was 12 µM (active).
With `COc1cc(OC)cc(C(=O)OCC(=O)Nc2sccc2C(N)=O)c1` the Potency was 15.1 µM (active).
`CCc1c(C)sc(NC(=O)c2cccs2)c1C(N)=O` was tested, and the Potency was 6.75 µM (active).
With `COc1cccc(CC(=O)Nc2ccc(-c3csc(C)n3)cc2)c1` the Potency was 16.9 µM (active).
`Cc1ccc(-c2csc(NC(=O)c3cccs3)n2)cc1` was tested, and the Potency was 10.7 µM (active).
For `Cc1nc(-c2ccc(NC(=O)c3cccs3)cc2)cs1`, the Potency was 0.426 µM (active).
